# Experimental data taken from PubChem BioAssay (NCATS).
# Values joined by “and” are separate entries in the source; they are usually repeats but may differ in a detail not shown here. Identical values can stand only once. Records with an inconclusive call do not appear. Where a call stands in place of a potency, no number is given. Some structures have more than one record in an assay (separate samples or runs), and their calls can disagree. Active and inactive are the calls of the source. The call rests on the fitted dose curve; in most records, active means well fitted inhibition curve with a large enough effect; inconclusive means small, poorly fitted or top-dose-only effect; inactive means flat fitted curve, though single readings scatter.
# Key:
# CRL-7250 = normal cell line; assay: Cytotoxic Profiling of Annotated Libraries Using Quantitative High-Throughput Screening (AID 1296008); details: Five cell lines viability, CellTiter-Glo ATP luminescence, 48-72 h; max response: stronger effect = lower value
# Method in brief: (§1)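 Cytotoxicity was measured as CellTiter-Glo ATP luminescence, read after 10 min at room temperature. Compound treatment of the cells lasted 48 or 72 hr at 37 degrees Celsius in a qHTS format.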
# HaCat [1] = assay: as above; details: Five cell lines viability, CellTiter-Glo ATP luminescence, 48-72 h; max response: stronger effect = lower value
# Method in brief: as §1
# KB-3-1 = assay: as above; details: Five cell lines viability, CellTiter-Glo ATP luminescence, 48-72 h; max response: stronger effect = lower value
# Method in brief: as §1
# NIH3T3 [2] = assay: as above; details: Five cell lines viability, CellTiter-Glo ATP luminescence, 48-72 h; max response: stronger effect = lower value
# Method in brief: as §1
# MCC-13 = assay: qHTS assay to identify novel small-molecules to repurpose for Merkel cell carcinoma treatment (AID 1296009); details: MCC and control cell lines, CellTiter-Glo viability, 72 h; series mostly up to 46 µM
# Method in brief: (§2)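 After compound transfer in DMSO, plates were kept 72 hr at 37 degree celsius. Luminescent ATP signal from CellTiter-Glo served as viability measure, normalized against DMSO and no-cell controls.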
# MCC-26 = assay: as above; details: MCC and control cell lines, CellTiter-Glo viability, 72 h; series mostly up to 46 µM
# Method in brief: as §2
# MKL-1 = assay: as above; details: MCC and control cell lines, CellTiter-Glo viability, 72 h; series mostly up to 46 µM
# Method in brief: as §2
# MKL-2 = assay: as above; details: MCC and control cell lines, CellTiter-Glo viability, 72 h; series mostly up to 46 µM
# Method in brief: as §2
# UISO = assay: as above; details: MCC and control cell lines, CellTiter-Glo viability, 72 h; series mostly up to 46 µM
# Method in brief: as §2
# HACAT [3] = assay: as above; details: MCC and control cell lines, CellTiter-Glo viability, 72 h; at 44.8 µM (top of the series) unless noted
# Method in brief: as §2
# NIH3T3 [4] = assay: as above; details: MCC and control cell lines, CellTiter-Glo viability, 72 h; at 44.8 µM (top of the series) unless noted
# Method in brief: as §2
# PC26 = assay: qHTS profiling for inhibitors of Plasmodium falciparum proliferation (AID 504749); details: P. falciparum in erythrocytes, SYBR Green DNA, 72 h; series mostly up to 28.7 µM
# Method in brief: (§3)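 Three-day growth assay of blood-stage parasites in erythrocytes (0.3% parasitemia, 2.5% hematocrit) at 37 C, 5% CO2, quantified by SYBR Green DNA staining after overnight detergent lysis.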
# TAB109 = assay: as above; details: P. falciparum in erythrocytes, SYBR Green DNA, 72 h; series mostly up to 28.7 µM
# Method in brief: as §3
# TAB113 = assay: as above; details: P. falciparum in erythrocytes, SYBR Green DNA, 72 h; series mostly up to 28.7 µM
# Method in brief: as §3
# W2 = assay: as above; details: P. falciparum in erythrocytes, SYBR Green DNA, 72 h; series mostly up to 28.7 µM
# Method in brief: as §3
# HEK293 = assay: Cytotoxic Profiling of Annotated Libraries Using Quantitative High-Throughput Screening (AID 1296008); details: Five cell lines viability, CellTiter-Glo ATP luminescence, 48-72 h; max response: stronger effect = lower value
# Method in brief: as §1
# HEK293T = assay: qHTS assay to identify novel small-molecules to repurpose for Merkel cell carcinoma treatment (AID 1296009); details: MCC and control cell lines, CellTiter-Glo viability, 72 h; at 44.8 µM (top of the series)
# Method in brief: as §2
# PC49 = assay: qHTS profiling for inhibitors of Plasmodium falciparum proliferation (AID 504749); details: P. falciparum in erythrocytes, SYBR Green DNA, 72 h; series mostly up to 28.7 µM
# Method in brief: as §3
# SC27B = assay: as above; details: P. falciparum in erythrocytes, SYBR Green DNA, 72 h; series mostly up to 28.7 µM
# Method in brief: as §3
# TAB165 = assay: as above; details: P. falciparum in erythrocytes, SYBR Green DNA, 72 h; series mostly up to 28.7 µM
# Method in brief: as §3
# Further: nearly all actives have a fitted effect of over 60% in size.
# Potency means the concentration at half of the fitted maximal effect.
structure (smiles),measurement,setting,value
Cc1c(CCOc2ccc(C(=O)O)cc2)c2cc(Cl)ccc2n1C(c1ccccc1)c1ccccc1,max response,CRL-7250,-5.22% (inactive)
same,max response,HaCat [1],0.869% (inactive)
same,max response,KB-3-1,-12.2% (inactive)
same,max response,NIH3T3 [2],-32.3% (inactive)
same,Potency,MCC-13,inactive
same,Potency,MCC-26,inactive
same,Potency,MKL-1,inactive
same,Potency,MKL-2,inactive
same,Potency,UISO,inactive
COc1ccc2c3n(c(=NC(=O)c4cccnc4)nc2c1OC)CCN3,max response,CRL-7250,-15.5% (inactive)
same,Potency,HaCat [1],10.5 µM (active)
same,max response,KB-3-1,-17.8% (inactive)
same,Potency,MCC-13,inactive
same,Potency,MCC-26,inactive
same,Potency,MKL-1,inactive
same,Potency,MKL-2,inactive
Cc1ccccc1C(C(=O)NC1CCCC1)N(C(=O)Cn1cnc2ccccc21)c1cccc(F)c1 (configuration not stated),max response,CRL-7250,1.73% (inactive)
same,max response,KB-3-1,7.7% (inactive)
same,outcome,NIH3T3 [2],inactive
same,outcome,HACAT [3],inactive
same,Potency,MCC-13,inactive
same,Potency,MCC-26,inactive
same,Potency,MKL-1,inactive
same,Potency,MKL-2,inactive
same,outcome,NIH3T3 [4],inactive
same,Potency,UISO,inactive
COc1cc2nccc(Oc3ccc(NC(=O)NC4CC4)c(Cl)c3)c2cc1C(N)=O,Potency,CRL-7250,0.92 µM (active)
same,max response,HaCat [1],-5.23% (inactive) and -15.3% (inactive)
same,outcome,KB-3-1,inactive
same,Potency,NIH3T3 [2],14.8 µM (active) and 4.11 µM (active)
same,Potency,MKL-1,2.64 µM (active)
same,Potency,MKL-2,9.35 µM (active)
same,Potency,UISO,18.7 µM (active)
CN1CCN(CCCN2c3ccccc3Sc3ccc(C(F)(F)F)cc32)CC1,Potency,PC26,13.5 µM (active)
same,Potency,TAB109,11.2 µM (active)
same,Potency,TAB113,inactive
same,Potency,W2,4.78 µM (active)
same,Potency,HEK293,23.7 µM (active)
same,outcome,HEK293,inactive
same,max response,HaCat [1],-7.86% (inactive)
same,outcome,HaCat [1],inactive
same,max response,KB-3-1,-5.37% (inactive)
same,outcome,KB-3-1,inactive
same,max response,NIH3T3 [2],-0.173% (inactive)
same,outcome,HACAT [3],inactive
same,outcome,HEK293T,inactive
same,Potency,MCC-13,inactive
same,Potency,MCC-26,inactive
same,Potency,MKL-1,inactive
same,Potency,MKL-2,10.6 µM (active) and inactive
same,Potency,UISO,inactive
Nc1cccc(S(=O)(=O)N2CCCN(S(=O)(=O)c3ccc4c(c3)OCCO4)CC2)c1,max response,CRL-7250,0.264% (inactive)
same,max response,HaCat [1],-12.2% (inactive)
same,max response,KB-3-1,-7.85% (inactive)
same,max response,NIH3T3 [2],-8.98% (inactive)
same,Potency,MCC-13,inactive
same,Potency,MCC-26,inactive
same,Potency,MKL-1,inactive
same,Potency,MKL-2,inactive
same,Potency,UISO,inactive
NC(=O)c1ccc(-c2nc(-c3ccc4c(c3)OCO4)c(-c3ccccn3)[nH]2)cc1,max response,CRL-7250,3.54% (inactive)
same,outcome,HaCat [1],inactive
same,max response,KB-3-1,-0.83% (inactive)
same,max response,NIH3T3 [2],-25.4% (inactive)
same,outcome,HACAT [3],inactive
same,Potency,MCC-13,inactive
same,Potency,MCC-26,inactive
same,Potency,MKL-1,inactive
same,Potency,MKL-2,inactive
same,Potency,UISO,inactive
Cc1cc(Nc2nc(N[C@@H](C)c3ncc(F)cn3)ncc2Cl)n[nH]1,Potency,HEK293,7.31 µM (active)
same,Potency,NIH3T3 [2],8.2 µM (active)
same,Potency,MCC-13,inactive
same,Potency,MCC-26,inactive
Nc1nccc(-c2ccc3noc(-c4ccc(Cl)cc4)c3c2)n1,max response,HaCat [1],-32.6% (inactive)
same,max response,KB-3-1,5.59% (inactive)
same,max response,NIH3T3 [2],-8.8% (inactive)
same,Potency,MCC-13,inactive
same,Potency,MCC-26,inactive
same,Potency,MKL-1,inactive
same,Potency,MKL-2,inactive
CCc1cncnc1N1CCN(Cc2nc3ccc(C(F)(F)F)cc3[nH]2)CC1,Potency,HEK293,14.8 µM (active) and 13 µM (active)
same,max response,HaCat [1],-29.7% (inactive)
same,Potency,MCC-13,inactive
same,Potency,MCC-26,inactive
same,Potency,MKL-1,inactive
same,Potency,MKL-2,inactive
N[C@@H]1CONC1=O,Potency,PC26,inactive
same,Potency,PC49,inactive
same,Potency,SC27B,inactive
same,Potency,TAB113,inactive
same,Potency,TAB165,inactive
same,Potency,W2,inactive
Cc1cccc(-c2nn(C(=S)Nc3ccccc3)cc2-c2ccnc3ccccc23)n1,max response,HaCat [1],-21.4% (inactive)
same,max response,KB-3-1,-23.5% (inactive)
same,Potency,MCC-13,inactive
same,Potency,MCC-26,inactive
same,Potency,MKL-1,inactive
same,Potency,MKL-2,inactive
same,Potency,UISO,inactive
COc1ccc2nc(S(=O)Cc3ncc(C)c(OC)c3C)[nH]c2c1 (configuration not stated),Potency,PC49,inactive
same,Potency,SC27B,inactive
same,Potency,TAB109,inactive
same,Potency,TAB113,inactive
same,max response,KB-3-1,-5.29% (inactive)
same,max response,NIH3T3 [2],-7.21% (inactive) and -1.13% (inactive)
same,outcome,HACAT [3],inactive
same,Potency,MCC-13,inactive
same,Potency,MCC-26,inactive
same,Potency,MKL-1,inactive
same,Potency,MKL-2,inactive
same,Potency,UISO,inactive
